Assay results as given in PubChem BioAssay (NCI).
About 79,000 compounds went through this panel and 15% of them were active in at least one assay; those are over-represented in the sample as a whole. Calls of active or inactive are those of the source. Cut-off read from the data, not from the text of the source: active = growth inhibition above about 70%; inactive = the rest.

Columns and labels:
[1] = NCI Yeast Anticancer Drug Screen. Data for the rad50 strain (AID 155);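 note: 0% = growth of vehicle-only cultures of the same strain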; conditions: S. cerevisiae rad50 strain growth inhibition; at 50.0 µM; active compounds read high
Outline: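 DNA repair mutant yeast, compound exposure, growth read-out; inhibition is taken relative to vehicle.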

[2] = NCI Yeast Anticancer Drug Screen. Data for the mec2-1 strain (AID 157); conditions: S. cerevisiae mec2-1 strain, at 50.0 µM, active compounds read high
Outline: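 Strain: mec2-1 (DNA repair/cell cycle alteration). Compound exposure, then growth measured; inhibition expressed relative to vehicle.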

[3] = NCI Yeast Anticancer Drug Screen. Data for the sgs1 mgt1 strain (AID 161);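 note: 0% = growth of cultures given vehicle only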; conditions: S. cerevisiae sgs1 mgt1 strain, at 50.0 µM, active compounds read high
Outline: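 Mutant yeast exposed to compound; growth scored against vehicle-only wells.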

[4] = NCI Yeast Anticancer Drug Screen. Data for the cln2 rad14 strain (AID 165);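 note: 0% = growth equal to vehicle treated cultures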; conditions: S. cerevisiae cln2 rad14 strain, at 50.0 µM, active compounds read high
Outline: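 Compounds are applied to the cln2 rad14 yeast strain, and growth is then compared with that of vehicle-treated cultures to give inhibition.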

[5] = NCI Yeast Anticancer Drug Screen. Data for the bub3 strain (AID 167); conditions: S. cerevisiae bub3 mutant strain, at 50.0 µM, active compounds read high
Outline: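 In this screen, a yeast mutant lacking normal mitotic checkpoint function is challenged with compound. Relative growth versus vehicle gives the inhibition value.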

[6] = NCI Yeast Anticancer Drug Screen. Data for the mlh1 rad18 strain (AID 175); conditions: S. cerevisiae mlh1 rad18 strain growth inhibition; at 50.0 µM; active compounds read high
Outline: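 Read-out is yeast growth inhibition, calculated against vehicle-only controls. The compound was applied to a strain engineered with DNA damage repair alterations.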

Measured: growth inhibition

CCOc1ccc2ccc3ccccc3c2c1NC(C)=O
inactive: [1] 10.4% | [2] 2.3% | [3] 12.2% | [4] 32% | [5] 3.6% | [6] 6.25%

COc1cc(C(=O)Nc2cccc3ccccc23)c(Br)c(OC)c1OC
inactive: [1] 19.3% | [2] 17.3% | [3] 39.5% | [4] 26.9% | [5] 53.5% | [6] 32.7%

COC(=O)[C@@]12CN(C)[C@@H](C(C)(C)C)N1C(=O)OC2c1ccccc1 (stereo not given in full)
inactive: [1] 24.4% | [2] -25.4% | [3] -23.1% | [4] -1.8% | [5] 36.6% | [6] -8.35%

COc1ccc(-c2cc(-c3cc(C)cc(Br)c3O)no2)cc1
inactive: [1] -6.55% | [2] -13.3% | [3] -10.8% | [4] -3.2% | [5] -4.4% | [6] 14.3%

O=C(NC[N+]12CCO[B-]1(c1ccccc1)OCC2)c1ccccc1O (stereo not given)
inactive: [1] 25.9% | [2] -8.4% | [3] 4.7% | [4] 13.3% | [5] -0.75% | [6] 10.5%

O=C1c2ccccc2C(=O)c2c1ccc1c2N=C(c2ccc(F)cc2)CC(c2ccc(Cl)c(Cl)c2)N1 (stereo not given)
inactive: [1] 58% | [2] 20.1% | [3] 5% | [4] -14.7% | [5] 7.65% | [6] 43.6%

COc1ccc(C2CC2c2ccc(C#N)cc2)cc1 (stereo not given)
inactive: [1] 7.05% | [2] -6.4% | [3] -1% | [4] -40.6% | [5] 6.25% | [6] -22.8%

O=C(CCCl)OC1CCCC1
inactive: [1] 1.5% | [2] -9.8% | [3] -3.6% | [4] -30.4% | [5] -5.65% | [6] 9%

CC1OC(OCc2ccc(-c3ccccc3)cc2)CC(N)C1O (stereo not given)
inactive: [1] -1.9% | [2] 28.9% | [3] 24.6% | [4] -6.85% | [5] 29.6% | [6] 2.9%

CC(C)(CCc1nc2ccccc2[nH]1)C(=O)O
inactive: [1] -18.1% | [2] -6.35% | [3] -1.35% | [4] -10% | [5] 1.05% | [6] -3.85%

CN1CC2(CO)C(c3ccccn3)N(C)C(c3ccccn3)C(CO)(C1)C2O (stereo not given)
inactive: [1] 2.5% | [2] 16.4% | [3] -10.7% | [4] -6.2% | [5] -0.6% | [6] 10.8%

COc1ccc(C(C#N)NC23CC4CC(CC(C4)C2)C3)cc1OC (stereo not given)
inactive: [1] -11.8% | [2] -19.8% | [3] -25.1% | [4] -15.2% | [5] -56.2% | [6] -19.5%

O=C(O)c1cccnc1Cl
inactive: [1] 10.2% | [2] -3.5% | [3] -9.9% | [4] 14.4% | [5] 4.15% | [6] -4.45%

CCCCOC(=O)CCCCCCC/C=C/C1C=CC(CCCC)C(C#N)C1C#N (stereo not given)
inactive: [1] 1% | [2] -5.95% | [3] -25.1% | [4] -6.05% | [5] -4.3% | [6] -13.3%

CCc1ncc(C)[nH]1
inactive: [1] 0.55% | [2] -13.8% | [3] -6.35% | [4] -0.15% | [5] -12.1% | [6] -8.8%

CCCCC1(NN=C2CCCCC2)C(=O)N(c2ccccc2)N(c2ccccc2)C1=O
inactive: [1] -11.2% | [2] -6.2% | [3] -0.4% | [4] -0.75% | [5] -7.4% | [6] -8.65%

Cc1cccc(NCN2C(=O)c3ccccc3C2=O)c1
inactive: [1] -1.8% | [2] 8.75% | [3] 3.8% | [4] -16.4% | [5] 18.7% | [6] -1.7%

C/C(CC/C(C)=N/NC(N)=O)=N/NC(N)=O
inactive: [1] 1.7% | [2] -3.5% | [3] -9.85% | [4] 0.55% | [5] 21.9% | [6] -9.2%

CCN(CC)CCOc1ccc(C)c2c1C(=O)CC2
inactive: [1] -27.6% | [2] -9.2% | [3] -8.45% | [4] -8.7% | [5] 21.4% | [6] -23.6%

COc1ccccc1C1c2cc3c(cc2OC(O)(CO)C1C(=O)O)OCO3 (stereo not given) (tested in a mixture with another compound)
inactive: [1] -18.4% | [2] -22.7% | [3] -15.3% | [4] -14% | [5] -20.6% | [6] -3.15%

CN(C)c1ccc(/C=C2\CCOC2=O)cc1
inactive: [1] 38.1% | [2] 11.8% | [3] 14.3% | [4] 4.6% | [5] 2.95% | [6] 8.6%

COc1ccc(/C=C2\CCCC3=C2NC(=S)NC3c2ccc(OC)cc2)cc1 (stereo not given)
inactive: [1] 24.8% | [2] 21.4% | [3] -6.35% | [4] 5.9% | [5] -1.95% | [6] -37.4%

CN/N=C(/c1nc2ccc([N+](=O)[O-])cc2[nH]c1=O)C(O)c1ccc(C(O)/C(=N\NC)c2nc3ccc([N+](=O)[O-])cc3[nH]c2=O)cc1 (stereo not given)
inactive: [1] 31.2% | [2] -5.55% | [3] 0.6% | [4] -26.2% | [5] -3.85% | [6] 19.4%

CCCCc1c[nH]n(C(N)=NCCSCc2nc[nH]c2C)c1=O
inactive: [1] -7.15% | [2] -18.4% | [3] -9.95% | [4] -20.2% | [5] -2.45% | [6] -4.75%

CCCc1c(OC)c(=O)c2c(OC)cc(OC)c3c4c(OC)cc(OC)c5c(=O)c(OC)c(CCC)c(c1c23)c54
active: [1] 88.3% | [2] 92% | [3] 86.4% | [4] 88.5% | [5] 83% | [6] 92.6%

OCc1ccccc1O
inactive: [1] -1.7% | [2] 6.25% | [3] -6.55% | [4] 25.8% | [5] -0.7% | [6] 11.2%

CCOC(=O)C(CNCc1ccccc1)C1CCCCC1 (stereo not given)
inactive: [1] 8.65% | [2] 1.65% | [3] 18.2% | [4] -0.7% | [5] 5.85% | [6] 16.1%

COc1ccccc1N1C(=O)C2C3c4ccccc4C(OC(C)=O)(c4ccccc43)C2C1=O (stereo not given)
inactive: [1] -19.8% | [2] -13.6% | [3] 4.25% | [4] 3.4% | [5] -14.8% | [6] 12.9%

Cc1ccccc1NCS(=O)(=O)O
inactive: [1] 18.2% | [2] -18.3% | [3] 13.2% | [4] -6.35% | [5] -14.8% | [6] 4.6%

CCC/C(Cl)=N/OC(=O)Nc1cc(C(F)(F)F)ccc1OC
inactive: [1] -34.1% | [2] 17.6% | [3] 5.8% | [4] 8.5% | [5] 40.6% | [6] 21.3%

O=C(O)C1=C(C(=O)Nc2ccc(NC(=O)C3=C(C(=O)O)C4C=CC3C4)cc2)C2C=CC1C2
inactive: [1] -0.75% | [2] -0.35% | [3] -6.3% | [4] -28.4% | [5] 0.25% | [6] 9.95%

COc1cc(OC)c(C2CC(C)(O)Oc3cc4c(cc32)OCO4)c(OC)c1 (stereo not given)
inactive: [1] 17.4% | [2] 3.8% | [3] 26.9% | [4] 3.9% | [5] 22.1% | [6] 11.8%

CC(C)c1ccc(/C=N\NC(=O)NNC(=O)c2ccccc2)cc1
inactive: [1] -3.05% | [2] -4.25% | [3] 11.6% | [4] -95.8% | [5] -2.85% | [6] -8.25%

CCCNc1ncnc2c1ncn2C
inactive: [1] 10.6% | [2] -15% | [3] -3.55% | [4] 7.65% | [5] 7.45% | [6] -4.65%

C=CCO[Si](OCC=C)(OCC=C)OCC=C
inactive: [1] 0.85% | [2] -19% | [3] -6.2% | [4] 13.9% | [5] 9.6% | [6] 3.9%

O=C1/C(=N\O)C2CCC1C2 (stereo not given)
inactive: [1] -11.2% | [2] 0.75% | [3] 0.3% | [4] 2.5% | [5] -9.2% | [6] 0.85%

CC1COC(C(C)c2ccccc2)O1 (stereo not given)
inactive: [1] -0.05% | [2] -18.4% | [3] -10.8% | [4] -35.2% | [5] -29.9% | [6] 6.1%

O=C(/C=C/c1ccc2c(c1)OCO2)NCc1ccco1
inactive: [1] 53.5% | [2] 8.7% | [3] -19.6% | [4] -5.8% | [5] -14.4% | [6] -34.9%

CC1=C(C#[N+][O-])C(C)(C)CCC1
inactive: [1] 1.05% | [2] 5.1% | [3] -2.9% | [4] 10.1% | [5] -23.9% | [6] -16.2%

O=C(O)C1CC1(C(=O)O)C(=O)O (stereo not given)
inactive: [1] 9.75% | [2] 4.05% | [3] -6.95% | [4] 3.45% | [5] -0.05% | [6] -1.1%
